The values below come from PubChem BioAssay (NCI).

The structures appear in SMILES notation. Several values for one entry are separate records, joined by “and”; a condition that tells them apart may be missing. Equal entries are not always repeated. The panel holds about 79,000 compounds, 15% with a hit somewhere; the sample as a whole holds those more often. Unmarked numbers belong to inactive results. Activity calls are given as the source filed them. Rule as the data show it: active = growth inhibition above about 70%; inactive = the rest.

A short description of assay [1]: NCI Yeast Anticancer Drug Screen. Data for the rad50 strain (AID 155).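 Also: 0% = growth of vehicle-only cultures of the same strain.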 The conditions noted are these: S. cerevisiae rad50 strain growth inhibition, hits give high values. In outline:
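Yeast carrying a defined DNA repair defect were exposed to test compounds, and growth was compared with vehicle-treated controls to give percent inhibition.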

A short description of assay [2]: NCI Yeast Anticancer Drug Screen. Data for the mec2-1 strain (AID 157). The conditions noted are these: S. cerevisiae mec2-1 strain, hits give high values. In outline:
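Strain: mec2-1 (DNA repair/cell cycle alteration). Compound exposure, then growth measured; inhibition expressed relative to vehicle.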

A short description of assay [3]: NCI Yeast Anticancer Drug Screen. Data for the sgs1 mgt1 strain (AID 161).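 Also: 0% = growth of cultures given vehicle only.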 As to conditions: S. cerevisiae sgs1 mgt1 strain, hits give high values. In outline: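 Inhibition of yeast growth, normalised to vehicle-treated controls, is reported for a strain bearing genetic alterations in DNA damage repair.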
Assay [4] can be described thus: NCI Yeast Anticancer Drug Screen. Data for the cln2 rad14 strain (AID 165).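 Also: 0% = growth equal to vehicle treated cultures.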 As to conditions: S. cerevisiae cln2 rad14 strain, hits give high values. The gist of the method: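 Compounds are applied to the cln2 rad14 yeast strain, and growth is then compared with that of vehicle-treated cultures to give inhibition.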
Assay [5] is described as follows: NCI Yeast Anticancer Drug Screen. Data for the bub3 strain (AID 167). As to conditions: S. cerevisiae bub3 mutant strain, hits give high values. The gist of the method: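 Compounds were applied to a genetically altered yeast strain carrying a cell-cycle control defect. Growth inhibition was scored against vehicle-treated controls.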
A short description of assay [6]: NCI Yeast Anticancer Drug Screen. Data for the mlh1 rad18 strain (AID 175). As to conditions: S. cerevisiae mlh1 rad18 strain growth inhibition, hits give high values. The gist of the method: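 Read-out is yeast growth inhibition, calculated against vehicle-only controls. The compound was applied to a strain engineered with DNA damage repair alterations.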
The mark [7] stands for this setting: at 5.0 µM (retest, dose inferred, filed as 0.5).
[8] abbreviates: at 50.0 µM (retest, dose inferred, filed as 5.0).

As to `CC(C)c1ccc(C=Nc2ccc(SSc3ccc(N=Cc4ccc(C(C)C)cc4)cc3)cc2)cc1`, the growth inhibition in assay [1] (setting [7]) is 44%; in assay [1] (setting [8]), -7%; in assay [1] (at 50.0 µM), 73.7% (active); in assay [2] (setting [7]) it was 26%; in assay [2] (setting [8]), 1%; in assay [2] (at 50.0 µM), 49.4%. The growth inhibition was 57% in assay [3] (setting [7]); -5% in assay [3] (setting [8]); 57.6% in assay [3] (at 50.0 µM); 5% in assay [4] (setting [7]); -13% in assay [4] (setting [8]); 12.2% in assay [4] (at 50.0 µM). Moreover, the growth inhibition was 13% in assay [5] (setting [7]); 1% in assay [5] (setting [8]); 66.9% in assay [5] (at 50.0 µM); 25% in assay [6] (setting [7]); -11% in assay [6] (setting [8]); 76.4% (active) in assay [6] (at 50.0 µM).
Take `O=C1C=CC(=O)c2c1ccc1c3ccccc3n(Cc3ccccc3)c21`: the growth inhibition in assay [1] (setting [7]) is 27%; in assay [1] (setting [8]), 84% (active); in assay [1] (at 50.0 µM), 73% (active); in assay [2] (setting [7]) it was 38%; in assay [2] (setting [8]), 90% (active); in assay [2] (at 50.0 µM), 71.2% (active). The growth inhibition in assay [3] (setting [7]) is 41%; in assay [3] (setting [8]) it was 90% (active); in assay [3] (at 50.0 µM) it was 59%; in assay [4] (setting [7]), 19%; in assay [4] (setting [8]) it was 49%; in assay [4] (at 50.0 µM), 38%. For the same compound, the growth inhibition in assay [5] (setting [7]) is 52%; in assay [5] (setting [8]), 92% (active); in assay [5] (at 50.0 µM) it was 76% (active); in assay [6] (setting [7]), 47%; in assay [6] (setting [8]), 90% (active); in assay [6] (at 50.0 µM) it was 25.1%.
Consider `O=[N+]([O-])c1ccc(Cl)c(C2CC(c3cccc4ccccc34)=Nc3ccccc3S2)c1` (centres undefined), for which the growth inhibition in assay [1] (setting [7]) is 0%; in assay [1] (setting [8]) it was 0%; in assay [1] (at 50.0 µM), 31.1%; in assay [2] (setting [7]), 0%; in assay [2] (setting [8]) it was 2%; in assay [2] (at 50.0 µM), 83% (active). Moreover, the growth inhibition in assay [3] (setting [7]) was 2%; in assay [3] (setting [8]), 12%; in assay [3] (at 50.0 µM), 30.6%; in assay [4] (setting [7]) it was -1%; in assay [4] (setting [8]) it was 0%; in assay [4] (at 50.0 µM), 43.2%. In addition, the growth inhibition was 2% in assay [5] (setting [7]); 7% in assay [5] (setting [8]); 35.2% in assay [5] (at 50.0 µM); -1% in assay [6] (setting [7]); 6% in assay [6] (setting [8]); 58.3% in assay [6] (at 50.0 µM).
As to `O=C(Nc1cc(-c2ccccc2)[nH]n1)c1ccccc1F`, the growth inhibition in assay [1] (setting [7]) is 41%; in assay [1] (setting [8]) it was 59%; in assay [1] (at 50.0 µM) it was 88.1% (active); in assay [2] (setting [7]), 35%; in assay [2] (setting [8]), 69%; in assay [2] (at 50.0 µM), 86% (active). Besides, the growth inhibition in assay [3] (setting [7]) is 39%; in assay [3] (setting [8]), 83% (active); in assay [3] (at 50.0 µM), 92.8% (active); in assay [4] (setting [7]), 30%; in assay [4] (setting [8]), 54%; in assay [4] (at 50.0 µM) it was 66.5%. Also, the growth inhibition was 42% in assay [5] (setting [7]); 55% in assay [5] (setting [8]); 89.3% (active) in assay [5] (at 50.0 µM); 43% in assay [6] (setting [7]); 86% (active) in assay [6] (setting [8]); 89.6% (active) in assay [6] (at 50.0 µM).
`COc1c(O)cc2oc3cc(O)c(CC=C(C)C)c(O)c3c(=O)c2c1CC=C(C)C`: the growth inhibition in assay [1] (setting [7]) was 98% (active); in assay [1] (setting [8]), 89% (active); in assay [1] (at 50.0 µM), 86.8% (active) and 87.2% (active); in assay [2] (setting [7]) it was 99% (active); in assay [2] (setting [8]) it was 91% (active) and 93% (active); in assay [2] (at 50.0 µM), 89.2% (active) and 90% (active). The growth inhibition in assay [3] (setting [7]) was 99% (active); in assay [3] (setting [8]), 89% (active); in assay [3] (at 50.0 µM), 90.3% (active) and 89.4% (active); in assay [4] (setting [7]), 51% and 42%; in assay [4] (setting [8]), 83% (active) and 86% (active); in assay [4] (at 50.0 µM), 85.2% (active) and 86.2% (active). Also, the growth inhibition in assay [5] (setting [7]) was 98% (active); in assay [5] (setting [8]), 87% (active) and 86% (active); in assay [5] (at 50.0 µM) it was 86.1% (active) and 87% (active); in assay [6] (setting [7]), 99% (active) and 98% (active); in assay [6] (setting [8]) it was 81% (active) and 87% (active); in assay [6] (at 50.0 µM) it was 87.2% (active).
In the case of `Cc1ccccc1N=Nc1ccc(N=Nc2ccc(N)nc2N)c(C)c1`, the growth inhibition was 2% in assay [1] (setting [7]); -23% in assay [1] (setting [8]); 31.2% in assay [1] (at 50.0 µM); -19% in assay [2] (setting [7]); 17% in assay [2] (setting [8]); 62.1% in assay [2] (at 50.0 µM). For the same compound, the growth inhibition in assay [3] (setting [7]) is -1%; in assay [3] (setting [8]) it was 11%; in assay [3] (at 50.0 µM), 10.1%; in assay [4] (setting [7]) it was -4%; in assay [4] (setting [8]), -27%; in assay [4] (at 50.0 µM) it was 15.3%. Also, the growth inhibition was -3% in assay [5] (setting [7]); 9% in assay [5] (setting [8]); 82.2% (active) in assay [5] (at 50.0 µM); -2% in assay [6] (setting [7]); -29% in assay [6] (setting [8]); 28.9% in assay [6] (at 50.0 µM).
With `CC(C)(C)c1ccc(-c2c3ccccc3cc3ccccc23)cc1`, the growth inhibition was -1% in assay [1] (setting [7]); -1% in assay [1] (setting [8]); -2.45% in assay [1] (at 50.0 µM); -1% in assay [2] (setting [7]); -1% in assay [2] (setting [8]); -4.85% in assay [2] (at 50.0 µM). Also, the growth inhibition is -5% in assay [3] (setting [7]); -2% in assay [3] (setting [8]); 7.55% in assay [3] (at 50.0 µM); 2% in assay [4] (setting [7]); -1% in assay [4] (setting [8]); 30.1% in assay [4] (at 50.0 µM). Moreover, the growth inhibition in assay [5] (setting [7]) was 1%; in assay [5] (setting [8]), 16%; in assay [5] (at 50.0 µM) it was 0.8%; in assay [6] (setting [7]), -1%; in assay [6] (setting [8]), 2%; in assay [6] (at 50.0 µM) it was -2.2%.
Turning to `NC(C/[N+]([O-])=N/O)C(=O)O` (centres undefined), the growth inhibition in assay [1] (setting [7]) is 18%; in assay [1] (setting [8]), 21%; in assay [1] (at 50.0 µM) it was 40.7% and 47.2% and 57.1%; in assay [2] (setting [7]) it was 10%; in assay [2] (setting [8]), 13%; in assay [2] (at 50.0 µM), 11.1% and 22.1% and 33.5%. Also, the growth inhibition in assay [3] (setting [7]) is 46%; in assay [3] (setting [8]), 51%; in assay [3] (at 50.0 µM), 36.2% and 39.5% and 48.1%; in assay [4] (setting [7]), 37%; in assay [4] (setting [8]), -28%; in assay [4] (at 50.0 µM), 5.75% and 1.45% and 18.8%. The growth inhibition was 46% in assay [5] (setting [7]); 4% in assay [5] (setting [8]); -0.3% and 17.1% and 21.9% in assay [5] (at 50.0 µM); 25% in assay [6] (setting [7]); 38% in assay [6] (setting [8]); 31.9% and 35.6% and 46.6% in assay [6] (at 50.0 µM).
